In assay [1] the target is Luciferin 4-monooxygenase (Photinus pyralis) (UniProt P08659). Nature of the assay: qHTS assay to identify small molecule inhibitors of firefly luciferase (AID 1224835). Also: nearly all actives have a fitted effect of over 25% in size. Also: potency is read from the fitted curve at half-maximal effect. The method, boiled down:
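Inhibition of purified Photinus luciferase is measured by luminescence. Substrate levels (D-luciferin, ATP) sit at their KM values. Each compound is tested in a concentration series.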

Assay [2] is described as follows: qHTS assay to identify small molecule agonists of the constitutive androstane receptor (CAR) signaling pathway - cell viability counter screen (AID 1224836). Also: nearly all actives have a fitted effect of over 45% in size. The procedure, abridged:
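HepG2 cells stably carrying hCAR and a CYP2B6-2.2kb reporter were plated 4 h, then given compounds at 15 concentrations plus PK11195 (final 0.75 uM). After 23 h at 37 C, viability was read by CellTiter-Fluor fluorescence.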

Assay [3] concerns the target Nuclear receptor subfamily 1 group I member 3 (Homo sapiens) (UniProt Q14994). The experiment in a line: qHTS assay to identify small molecule antagonists of the constitutive androstane receptor (CAR) signaling pathway (AID 1224838). Also: nearly all actives have a fitted effect of over 40% in size. Also: potency is read from the fitted curve at half-maximal effect. The procedure, abridged: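 Inhibition of CITCO-driven (50 nM final) CYP2B6 reporter expression is measured in HepG2 cells stably carrying hCAR. Fifteen compound concentrations are applied for 24 h at 37 C, followed by luciferase luminescence.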

Assay [4] shares this target. Nature of the assay: qHTS assay to identify small molecule agonists of the constitutive androstane receptor (CAR) signaling pathway (AID 1224839). Also: nearly all actives have a fitted effect of over 15% in size. Also: potency is read from the fitted curve at half-maximal effect. The method, boiled down: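 HepG2 cells stably expressing hCAR and a CYP2B6-2.2kb luciferase reporter were treated with compounds at 15 concentrations plus 0.75 uM PK11195 (final) for 24 h at 37 C; luminescence was read after ONE-Glo addition.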

Assay [5] is described as follows: qHTS assay to identify small molecule antagonists of the estrogen related receptor signaling pathway with the pleiotropic PPARgamma coactivator (PGC) from Tox21 10K library - cell viability counter screen (AID 1224840; active = well fitted cell-killing curve with a large enough effect in the repeat runs, not every such curve was filed as active; also: nearly all actives have a fitted effect of over 40% in size). The procedure, abridged:
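Readout: fluorescence intensity from CellTiter-Fluor after 30 min at 37 C/5% CO2. Preceded by 17.5 h treatment of PGC/ERR cells with DMSO-dissolved compounds, added 6 h post-seeding.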

Assay [6] can be described thus: qHTS assay to identify small molecule antagonists of the estrogen related receptor signaling pathway with the pleiotropic PPARgamma coactivator (PGC) from Tox21 10K library (AID 1224841; call rule not given here; also: actives are mostly falling curves and most rising ones were filed inactive; nearly all actives have a fitted effect of over 50% in size; also: potency is read from the fitted curve at half-maximal effect). The method, boiled down: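 One-Glo luminescence, measured after half an hour at room temperature, quantified reporter output of PGC/ERR cells. These had been plated at 2,000 per well, incubated 6 h, dosed with compounds in DMSO, then kept 18 h at 37 C.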

Assay [7] in a line: qHTS assay to identify small molecule agonists of the estrogen related receptor signaling pathway with the pleiotropic PPARgamma coactivator (PGC) from Tox21 10K library (AID 1224842). Also: nearly all actives have a fitted effect of over 15% in size. Also: potency is read from the fitted curve at half-maximal effect. The method, boiled down:
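Luminescence from One-Glo (30 min, room temperature) measured after PGC/ERR cells had 18 h at 37 C with pinned compound (23 nL in DMSO). Cells had been seeded at 2,000 per well and pre-incubated 6 h.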

Assay [8] can be described thus: qHTS assay to identify small molecule agonists of the hypoxia (HIF-1) signaling pathway - cell viability counter screen (AID 1224844; calls by dose curve; also: nearly all actives have a fitted effect of over 50% in size). The method, boiled down: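 In this counter screen, HRE-bla ME-180 cell viability after 17 hrs of compound exposure at 37C was read by CellTiter-Glo luminescence, multiplexed with the beta-lactamase reporter measurement.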
Assay [9] is described as follows: qHTS assay to identify small molecule agonists of H2AX (AID 1224845; active = well fitted activation curve with a large enough effect in the signal ratio in the repeat runs, not every such curve was filed as active; the % refers to the signal ratio; also: potency is read from the fitted curve at half-maximal effect). The procedure, abridged: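 Phospho-H2AX Ser139 measured by HTRF (ex 320 nm; em 665 and 620 nm) after 24 hr antibody incubation. Compounds, 15 concentrations, 0.76% DMSO, were applied to CHO-K1 cells for 3hr at 37C before lysis.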
The nature of assay [10]: qHTS assay to identify small molecule agonists of the hypoxia (HIF-1) signaling pathway (AID 1224846; active = well fitted activation curve with a large enough effect in the signal ratio in the repeat runs, not every such curve was filed as active; the % refers to the signal ratio). The method, boiled down: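 ME-180 HRE-bla reporter cells; compounds in DMSO, 17 h at 37C; read-out beta-lactamase via CCF4-AM FRET.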
Assay [11] in a line: qHTS assay to identify small molecule antagonists of the estrogen related receptor (ERR) signaling pathway from Tox21 library (AID 1224848). Also: nearly all actives have a fitted effect of over 50% in size. Also: potency is read from the fitted curve at half-maximal effect. The procedure, abridged: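 Luciferase luminescence (ONE-Glo, 30 min room temperature) was the read-out. Cells of the NTP-supplied ERR line, 2,000 per well, were given 6 h at 37 C before compound addition in DMSO and 18 h exposure at 37 C.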

Assay [12] in a line: qHTS assay to identify small molecule agonists of the estrogen related receptor (ERR) signaling pathway from Tox21 library (AID 1224849; calls by dose curve; also: nearly all actives have a fitted effect of over 15% in size). The conditions noted are these: ERR reporter cell line, ONE-Glo luciferase, 18 h; at 92.4 µM (top of the series) unless noted. The procedure, abridged: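 Luciferase activity in ERR pathway reporter cells served as the agonist readout; exposure lasted 18 h at 37 C, with ONE-Glo detection after 30 min at room temperature.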

Assay [13] in a line: qHTS RealTime-Glo MT Cell Viability Assay in HepG2 cells - 24 hour (AID 1224867). Also: nearly all actives have a fitted effect of over 50% in size. The method, boiled down: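 Tox21 10K library screened in qHTS format on HepG2 cells carrying RealTime-Glo reagents. Compounds were added after a 5 h preincubation, and the luminescent signal from continuous culture was measured repeatedly during 40 h treatment.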
Assay [14] in a line: A CellTox Green Cytotoxicity Assay to monitor cytotoxicity in HEK293 cells - 0 hour (AID 1224869). Also: nearly all actives have a fitted effect of over 50% in size. The method, boiled down: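 Real-time, in one plate: 600 HEK293 cells/well with dead-cell DNA dye, pinned compound after 5 h, 37 C incubation over 40 h; viable cells give no appreciable fluorescence.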
A short description of assay [15]: qHTS assay to identify small molecule agonists of H2AX - cell viability counter screen (AID 1224847; calls by dose curve; also: nearly all actives have a fitted effect of over 30% in size; also: potency is read from the fitted curve at half-maximal effect). The method, boiled down: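 Wild-type CHO-K1 cells (10% FBS medium) were plated overnight at 37C, exposed to compounds at 15 concentrations for 3 hr at 37C (0.76% DMSO final), and viability was read as CellTiter-Glo luminescence after 30 min at room temperature.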

Assay [16] in a line: qHTS RealTime-Glo MT Cell Viability Assay in HEK293 cells - 32 hour (AID 1224868). Also: nearly all actives have a fitted effect of over 50% in size. Also: potency is read from the fitted curve at half-maximal effect. The method, boiled down:
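Luminescence generated by NanoLuc from substrate produced by living HEK293 cells served as the viability signal. Each value reflects the reading at its stated time point during continuous 40 h compound exposure at 37 C.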

A short description of assay [17]: qHTS RealTime-Glo MT Cell Viability Assay in HepG2 cells - 40 hour (AID 1224870). Also: nearly all actives have a fitted effect of over 50% in size. The procedure, abridged:
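Real-time viability: cells seeded at 600 per well together with NanoLuc and cell-permeant prosubstrate, compounds added after 5 h incubation. Luminescence tracked at 0, 8, 16, 24, 32 and 40 h of exposure.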

The nature of assay [18]: qHTS assay to identify small molecule antagonists of the constitutive androstane receptor (CAR) signaling pathway - cell viability counter screen (AID 1224837). Also: nearly all actives have a fitted effect of over 45% in size. Also: potency is read from the fitted curve at half-maximal effect. The method, boiled down:
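CITCO at 50 nM final was added alongside compounds (15 concentrations) to double-stable hCAR/CYP2B6-2.2kb HepG2 cells. Following 23 hr at 37 C, cell viability was quantified by CellTiter-Fluor fluorescence intensity.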

Assay [19] deals with Thyrotropin receptor (Homo sapiens) (UniProt P16473). Nature of the assay: qHTS assay to identify small molecule agonists of the thyroid stimulating hormone receptor (TSHR) signaling pathway (AID 1224843; calls by dose curve; also: nearly all actives have a fitted effect of over 45% in size). The procedure, abridged: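 Agonist activity read as cAMP rise via d2/cryptate HTRF competition, 1 h room-temperature detection, in HEK293 cells expressing TSHR. Fifteen-point titrations, each run in triplicate, with a 30 min room-temperature incubation beforehand.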

Eight compounds from PubChem BioAssay (Tox21) can be followed below.

The structures appear in SMILES notation. Values without a mark were called inactive. Records with an inconclusive call do not appear. The source made the active and inactive calls. Unless noted, calls follow the shape of the dose curve; as a rule, active = well fitted curve in the direction sought with a large enough effect in the repeat runs; inconclusive = weak or mixed curves; inactive = no such curve, though single readings can be large; an effect the other way counts as inactive or inconclusive.
% is scaled to controls: 0 for no effect and ±100 for the full control effect.

Chain of Luciferin 4-monooxygenase (Photinus pyralis) (P08659 whole entry, looked up): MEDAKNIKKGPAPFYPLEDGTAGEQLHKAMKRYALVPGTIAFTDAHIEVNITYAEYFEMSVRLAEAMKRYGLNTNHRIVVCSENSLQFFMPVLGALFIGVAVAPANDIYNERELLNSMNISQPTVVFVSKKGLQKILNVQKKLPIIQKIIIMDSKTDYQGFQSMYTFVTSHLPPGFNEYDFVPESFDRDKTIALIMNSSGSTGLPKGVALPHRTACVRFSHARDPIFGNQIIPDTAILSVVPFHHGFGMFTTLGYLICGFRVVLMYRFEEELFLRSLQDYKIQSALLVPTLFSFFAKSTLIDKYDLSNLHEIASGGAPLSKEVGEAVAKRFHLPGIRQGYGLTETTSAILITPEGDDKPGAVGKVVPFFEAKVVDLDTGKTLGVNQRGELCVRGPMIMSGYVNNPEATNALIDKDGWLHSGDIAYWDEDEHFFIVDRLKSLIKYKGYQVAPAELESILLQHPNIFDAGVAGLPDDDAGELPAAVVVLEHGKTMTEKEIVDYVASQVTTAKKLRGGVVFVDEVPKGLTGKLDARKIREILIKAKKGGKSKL
Chain of Nuclear receptor subfamily 1 group I member 3 (Homo sapiens) (Q14994 whole entry, looked up): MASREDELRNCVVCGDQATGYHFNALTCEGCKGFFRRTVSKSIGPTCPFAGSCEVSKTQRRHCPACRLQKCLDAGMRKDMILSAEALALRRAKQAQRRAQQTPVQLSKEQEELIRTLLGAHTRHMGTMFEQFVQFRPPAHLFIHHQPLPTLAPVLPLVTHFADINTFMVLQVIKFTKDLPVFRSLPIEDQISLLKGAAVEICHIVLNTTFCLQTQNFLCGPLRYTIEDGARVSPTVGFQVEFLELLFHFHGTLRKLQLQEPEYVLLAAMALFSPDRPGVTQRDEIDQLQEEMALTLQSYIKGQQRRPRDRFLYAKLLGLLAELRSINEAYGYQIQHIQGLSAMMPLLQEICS
Chain of Thyrotropin receptor (Homo sapiens) (P16473 whole entry, looked up): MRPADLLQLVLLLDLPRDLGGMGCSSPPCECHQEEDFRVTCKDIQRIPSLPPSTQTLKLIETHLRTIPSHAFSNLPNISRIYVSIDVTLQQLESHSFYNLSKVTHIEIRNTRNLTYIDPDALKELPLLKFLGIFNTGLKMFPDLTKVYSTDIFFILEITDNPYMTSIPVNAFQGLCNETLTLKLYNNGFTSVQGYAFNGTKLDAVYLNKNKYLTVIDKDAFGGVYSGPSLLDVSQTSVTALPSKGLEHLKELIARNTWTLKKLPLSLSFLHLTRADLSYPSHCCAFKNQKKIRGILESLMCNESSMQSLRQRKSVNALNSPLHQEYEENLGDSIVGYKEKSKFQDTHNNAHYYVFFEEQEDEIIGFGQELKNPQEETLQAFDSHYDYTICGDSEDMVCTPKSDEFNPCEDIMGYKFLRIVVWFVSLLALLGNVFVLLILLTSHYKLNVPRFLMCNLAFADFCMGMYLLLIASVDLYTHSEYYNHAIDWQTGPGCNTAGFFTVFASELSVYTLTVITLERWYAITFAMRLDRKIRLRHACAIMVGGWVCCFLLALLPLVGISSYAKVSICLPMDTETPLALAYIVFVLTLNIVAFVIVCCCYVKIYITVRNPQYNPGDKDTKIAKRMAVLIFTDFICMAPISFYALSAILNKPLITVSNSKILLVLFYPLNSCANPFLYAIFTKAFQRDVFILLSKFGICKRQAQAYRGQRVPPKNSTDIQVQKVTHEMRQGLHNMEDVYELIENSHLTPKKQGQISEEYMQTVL

`CCCCCCOc1ccc(N)cc1`: the Potency in assay [1] is 31.7 µM (active); in assay [4], 27.3 µM (active); in [7], 12.2 µM (active); in assay [9], 56.6 µM (active). In addition, the Potency entry in assay [2], in [3], in assay [5], in [6], in assay [8] and in assay [11] was “inactive” each time. Also, the Potency entry in [13] and in [14] was “inactive” each time. The result in [10] was inactive. Also, in assay [12], the activity change, positive = activation was 2.67%.
On to `O=Cc1ccc(O)c(O)c1O`, for which the Potency entry in assay [1], in [2], in assay [3], in assay [4], in [5] and in assay [8] was “inactive” in each case. Moreover, the Potency result in [15], in [16], in assay [14] and in assay [17] was “inactive” throughout. In [10], the compound was classed as inactive.
In the case of `FC(F)(F)C(F)(F)C(F)(F)C(F)(F)C(F)(F)C(F)(F)C(F)(F)C(F)(F)Br`, the Potency entry in assay [1], in assay [2], in assay [3], in [4], in assay [5] and in assay [6] was “inactive” throughout. Also, the Potency result in assay [7], in assay [8], in assay [9], in assay [15], in assay [11] and in assay [13] was “inactive” throughout. Also, the Potency result in assay [16], in assay [14] and in [17] was “inactive” throughout. Moreover, the compound was called inactive in [10]. Moreover, the activity change, positive = activation in assay [12] is 6.1% [at 42.5 µM].
Consider `O=C(CC(=O)C(F)(F)F)c1ccccc1`, for which the Potency result in assay [2], in [18], in [3], in assay [6], in assay [9] and in [15] was “inactive” throughout. For the same compound, the Potency result in assay [11], in assay [13], in assay [16], in [14] and in assay [17] was “inactive” each time. Besides, the Potency was 55.3 µM (active) in assay [4] and 6.2 µM (active) in assay [7]. In addition, the activity change, positive = activation in [12] was -6.03%.
Regarding `CCCCNc1cc(C(=O)O)cc(S(N)(=O)=O)c1Oc1ccccc1`, the Potency result in assay [1], in [2], in [5], in assay [19], in assay [8] and in assay [9] was “inactive” throughout. Also, the Potency entry in assay [15], in [13], in assay [16], in [14] and in [17] was “inactive” each time. In addition, the call in assay [10] was inactive.
In the case of `CCCCOc1cc(C(=O)NCCN(CC)CC)c2ccccc2n1`, the Potency entry in assay [1], in assay [5], in assay [8], in assay [9], in assay [15] and in [13] was “inactive” throughout. The Potency entry in assay [14] and in assay [17] was “inactive” each time. The Potency in assay [16] is 21.3 µM (active).
As to `Cc1nc(N)nc(N)c1-c1ccc(Cl)c(Cl)c1`, the Potency entry in [1], in assay [2], in [7], in assay [8], in assay [13] and in assay [14] was “inactive” each time. Moreover, the Potency was 0.841 µM (active) in assay [6], 1.24 µM (active) in assay [15] and 0.944 µM (active) in [11]. Moreover, the compound was classed as inactive in [10]. Also, the activity change, positive = activation in [12] is -56.5% [at 42.5 µM].
Regarding `Cc1nc(-c2ccccn2)ncc1C(=O)Nn1cc(C)c2cc(F)ccc21`, the Potency entry in assay [1], in assay [4], in [7], in assay [15], in assay [14] and in assay [17] was “inactive” in each case. Besides, the Potency in [18] is 24.3 µM (active); in assay [3] it was 13.7 µM (active); in [6], 38.6 µM (active); in assay [11], 54.5 µM (active); in assay [16] it was 1.55 µM (active). Also, the activity change, positive = activation in assay [12] was -53.1%.
